Compounds with a hit are over-represented: about 10% of the library has one in this group of screens.
RORgamma inh: inhibitors of mouse ROR gamma transcriptional activity; P51450; Drosophila S2 Gal4-RORgamma UAS-luciferase reporter, 20 h; Potency, µM (titrated, usually from 53.6 µM), inactives show at the highest dose activity change, negative = inhibition, actives largely listed as inhibitors; 310,000 compounds, 5.4% hits; note: % is set by controls: 0 for no effect and ±100 for the full control effect; nearly all actives have a fitted effect of over 60% in size
Target sequence (P51450 whole entry, looked up, the tested form may be a part): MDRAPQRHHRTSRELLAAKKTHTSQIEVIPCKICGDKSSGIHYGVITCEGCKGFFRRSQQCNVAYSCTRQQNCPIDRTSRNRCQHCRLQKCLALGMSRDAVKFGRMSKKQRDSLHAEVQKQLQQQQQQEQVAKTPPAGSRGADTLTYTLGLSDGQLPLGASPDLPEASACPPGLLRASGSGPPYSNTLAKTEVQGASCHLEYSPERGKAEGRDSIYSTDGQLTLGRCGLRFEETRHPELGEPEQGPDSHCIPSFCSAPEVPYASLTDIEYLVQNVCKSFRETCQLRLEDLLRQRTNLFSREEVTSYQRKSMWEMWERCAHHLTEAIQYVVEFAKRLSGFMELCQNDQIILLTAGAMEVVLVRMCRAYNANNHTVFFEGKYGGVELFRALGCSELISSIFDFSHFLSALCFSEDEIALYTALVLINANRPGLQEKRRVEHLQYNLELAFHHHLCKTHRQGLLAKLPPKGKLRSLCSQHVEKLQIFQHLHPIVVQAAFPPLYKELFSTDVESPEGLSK
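ROR gamma transcriptional activity was tracked as Gal4-UAS luciferase output in stably transfected Drosophila Schneider cells, with compound added 1 hr before 700 uM copper sulfate induction and a 20 hr ambient-temperature incubation.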
SW480 rereplic: induces DNA re-replication in SW480 colon adenocarcinoma cells | 340,000 compounds, 1.8% hits | Potency, µM (series often up to 46.1 µM), for inactives: at the top dose re-replication activation, most hits filed as activators | SW480 DNA re-replication, Hoechst DNA content imaging, 48 h; note: % of control where 0% means no effect; nearly all actives have a fitted effect of over 55% in size
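Readout is total intensity of Hoechst-stained nuclei, excited at 405 nm and collected at 500-530 nm. Compound treatment lasted 48 hr at 37 C in 5% CO2 before staining.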
ELG1 repair inh: blocks ELG1-dependent DNA repair in HEK293T cells. HEK293T ELG1-luciferase reporter, luminescence, 16 h; DNA damage induced by 5-fluorouridine. Potency, µM (top dose mostly 46.1 µM), for inactives: top-dose activity change, negative = inhibition, actives largely listed as inhibitors. 330,000 compounds, 2.3% hits; note: % is set by controls: 0 for no effect and ±100 for the full control effect; nearly all actives have a fitted effect of over 55% in size
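Quantitative HTS, concentration-response format. 2,000 cells/well co-treated with 5-fluorouridine and compound, 16 hr in 5% CO2 at 37 °C; ONE-Glo luminescence read after 30 min.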
MCF10A rereplic: induces DNA re-replication in MCF 10a normal breast cells; MCF 10A DNA re-replication, Hoechst nuclear intensity, 48 h; Potency, µM (top dose mostly 46.1 µM), for the others: top-dose activity, positive = re-replication, usual class: activators; 350,000 compounds, 2.9% hits; note: % of control where 0% means no effect; nearly all actives have a fitted effect of over 50% in size
Gal4-VP16 FLuc: Gal4-VP16 reporter inhibition counter-screen. Potency, µM (highest dose often 53.6 µM), inactives show at the highest dose activity, negative = inhibition, actives largely listed as inhibitors. 310,000 compounds, 3.5% hits. Drosophila S2 Gal4-VP16 UAS-luciferase, luminescence, 20 h. AID 2546;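 note: Gal4-VP16 expression switched on by copper sulfate through the metallothionein promoter; % is set by controls: 0 for no effect and ±100 for the full control effect; nearly all actives have a fitted effect of over 50% in size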
Active calls of the source: *; ! = not confirmed by another sample; [ ] = remark or other dose. Calls come from the whole dose curve; as a rule, active = well fitted curve in the direction sought with a large enough effect; inconclusive = small, poorly fitted or top-dose-only effect, or another doubt; inactive = no such curve, though single readings can be large; an effect the other way counts as inactive or inconclusive. Potency is the fitted concentration of half-maximal effect.

How did O=C(c1cc(C(F)(F)F)cc(C(F)(F)F)c1)N1CCC2(CCCN(Cc3ccccc3)C2)CC1 do in these assays?
RORgamma inh: 1%; Gal4-VP16 FLuc: 7%

Results for CCCCC(C(=O)NC(C)c1ccccc1)C(=O)NC(C)c1ccccc1 (stereo unspecified) ?
RORgamma inh: 0%; SW480 rereplic: -3%; ELG1 repair inh: 1%; MCF10A rereplic: -17%; Gal4-VP16 FLuc: -7%

Results for c1ccc2nc(N3CCOCC3)c(N3CCCC3)nc2c1 ?
SW480 rereplic: -1%; MCF10A rereplic: 16%

Results for COC(=O)CSc1nnc2n(-c3ccc(OC)cc3)c(=O)c3c4c(sc3n12)CCCCC4 ?
RORgamma inh: 0%; SW480 rereplic: 0%; ELG1 repair inh: -1%; MCF10A rereplic: 10%; Gal4-VP16 FLuc: 1%

How did CC1CCc2c(C(=O)Nc3nccs3)csc2C1 (stereo unspecified) do in these assays?
RORgamma inh: 3.5µM*; SW480 rereplic: inconclusive; ELG1 repair inh: inconclusive; MCF10A rereplic: 29%; Gal4-VP16 FLuc: 8.9µM*

What do the screens show for `O=C(/C(=C/c1ccc(Cl)cc1)c1nc2ccccc2[nH]1)c1ccccc1`?
RORgamma inh: 4.5µM*; SW480 rereplic: 5.2µM*; ELG1 repair inh: inconclusive; MCF10A rereplic: 6.5µM*; Gal4-VP16 FLuc: 10µM*

What do the screens show for `Cc1cccc(N2CC(C(=O)OCC(=O)c3ccc(OC(=O)c4cccs4)cc3)CC2=O)c1C` (stereo unspecified)?
RORgamma inh: 11%; SW480 rereplic: -1%; ELG1 repair inh: -1%; MCF10A rereplic: 11%; Gal4-VP16 FLuc: 22%

Results for COc1ccc(CNS(=O)(=O)NCc2ccccc2F)cc1 ?
RORgamma inh: -9%; SW480 rereplic: 5%; ELG1 repair inh: inconclusive; MCF10A rereplic: 0%; Gal4-VP16 FLuc: -10%

Results for CC1=C(/C=C/C(C)=C/C=C/C(C)=C/C(=O)Nc2ccc(O)cc2)C(C)(C)CCC1 ?
RORgamma inh: 4.5µM*!; SW480 rereplic: inconclusive; ELG1 repair inh: inconclusive; MCF10A rereplic: -43%; Gal4-VP16 FLuc: 5µM*!

Results for O=C(Cn1nc(C(F)F)cc1C(F)F)NNC(=S)Nc1ccc(Cl)cc1 ?
RORgamma inh: -39%; SW480 rereplic: -2%; ELG1 repair inh: 1%; MCF10A rereplic: 2%; Gal4-VP16 FLuc: -3%

What do the screens show for `CCCN1CCc2c(sc3nc(SCC)n(-c4ccc(OC)cc4)c(=O)c23)C1`?
RORgamma inh: 14%; SW480 rereplic: 12%; ELG1 repair inh: -4%; MCF10A rereplic: 21µM*; Gal4-VP16 FLuc: 9%

Results for Oc1ccccc1-c1cc(-c2ccccc2)no1 ?
RORgamma inh: -37%; SW480 rereplic: 5%; ELG1 repair inh: inconclusive; MCF10A rereplic: 0%; Gal4-VP16 FLuc: -7%

Results for Oc1c(Br)cc(Br)cc1C=NCc1ccc(F)cc1 ?
RORgamma inh: 10µM*; SW480 rereplic: 13%; ELG1 repair inh: -26%; MCF10A rereplic: 24%; Gal4-VP16 FLuc: inconclusive

What do the screens show for `Cc1cc(C(=O)N/N=C/c2ccc(N(C)C)cc2)c2ccccc2n1`?
RORgamma inh: 16µM*; SW480 rereplic: 18µM*; ELG1 repair inh: 9%; MCF10A rereplic: 7.1µM*; Gal4-VP16 FLuc: -7%

Results for COc1ccc(C2=CCN3CCCCC3C2)c(-c2ccc(OC)c(OC)c2)c1 (stereo unspecified) ?
SW480 rereplic: 2%; ELG1 repair inh: inconclusive; MCF10A rereplic: 8.2µM*

What do the screens show for `C[C@@H]1CN([C@H](C)CO)C(=O)Cc2cc(NC(=O)Cn3cnnn3)ccc2O[C@@H]1CN(C)Cc1ccc(Cl)c(Cl)c1`?
SW480 rereplic: 10%[9.22 µM]; ELG1 repair inh: -5%; MCF10A rereplic: -23%

Results for O=C(COC(=O)COc1ccc(Cl)cc1Br)NCCC1=CCCCC1 ?
SW480 rereplic: -31%; ELG1 repair inh: 2%; MCF10A rereplic: 1%

How did COc1cccc(/C=N/NC(=O)CNC(=O)C(c2ccccc2)c2ccccc2)c1O do in these assays?
RORgamma inh: 1.8µM*; SW480 rereplic: 25%; ELG1 repair inh: -29%; MCF10A rereplic: inconclusive; Gal4-VP16 FLuc: inconclusive

What do the screens show for `CC1CCc2c(C(=O)Nc3ccccn3)csc2C1` (stereo unspecified)?
RORgamma inh: -38%; SW480 rereplic: 3%; ELG1 repair inh: inconclusive; MCF10A rereplic: 16%; Gal4-VP16 FLuc: -6%

How did Cc1ccc(C)c(NC(=S)Nc2ccc(S(=O)(=O)Nc3ncccn3)cc2)c1 do in these assays?
RORgamma inh: inconclusive; SW480 rereplic: -4%; ELG1 repair inh: 2%; MCF10A rereplic: -3%; Gal4-VP16 FLuc: inconclusive

What do the screens show for `Cc1ccc(COC(=O)CN2C(=O)NC3(CCCCC3C)C2=O)cc1` (stereo unspecified)?
SW480 rereplic: -464%; ELG1 repair inh: 0%; MCF10A rereplic: 28%

What do the screens show for `COc1cccc2c(N/N=C/c3ccccc3)cc(C)nc12`?
RORgamma inh: 12%; SW480 rereplic: -14%; ELG1 repair inh: -12%; MCF10A rereplic: 4%; Gal4-VP16 FLuc: 10%

Results for CC(C)(C)c1ccc(C(=O)Nc2ccc(NC(=O)c3ccco3)cc2)cc1 ?
RORgamma inh: 6%; SW480 rereplic: inconclusive; ELG1 repair inh: 14%; MCF10A rereplic: 13µM*; Gal4-VP16 FLuc: 1%

Results for CCn1c(SCC(=O)Nc2nc3ccc(OC)cc3s2)nc2c1c(=O)n(C)c(=O)n2C ?
RORgamma inh: inconclusive; SW480 rereplic: 2%; ELG1 repair inh: 13µM*; MCF10A rereplic: 1%; Gal4-VP16 FLuc: -5%

How did Cc1cc(Sc2nc(N)ncc2[N+](=O)[O-])ncn1 do in these assays?
RORgamma inh: 0.79µM*; SW480 rereplic: inconclusive; ELG1 repair inh: inconclusive; MCF10A rereplic: inconclusive; Gal4-VP16 FLuc: inconclusive

How did Cn1ccnc1SCC(=O)c1ccc2ccccc2c1 do in these assays?
RORgamma inh: 11µM*; SW480 rereplic: inconclusive; ELG1 repair inh: inconclusive; MCF10A rereplic: -7%[9.22 µM]; Gal4-VP16 FLuc: inconclusive

How did COc1ccc2nc(C)cc(N/N=C/c3cccc(OC)c3O)c2c1 do in these assays?
RORgamma inh: inconclusive; SW480 rereplic: inconclusive; ELG1 repair inh: 2%; MCF10A rereplic: inconclusive; Gal4-VP16 FLuc: 11µM*

Results for Cc1ccc(-c2ccc(/C=N\NC(=O)C3C(=O)NCC3c3ccccc3)o2)cc1Cl (stereo unspecified) ?
RORgamma inh: inconclusive; SW480 rereplic: inconclusive; ELG1 repair inh: inconclusive; MCF10A rereplic: inconclusive; Gal4-VP16 FLuc: 20µM*

What do the screens show for `CCCCNC(C(=O)Nc1ccc(Cl)c([N+](=O)[O-])c1)c1ccccc1` (stereo unspecified)?
RORgamma inh: -13%; SW480 rereplic: 0%; ELG1 repair inh: -2%; MCF10A rereplic: inconclusive; Gal4-VP16 FLuc: -5%

What do the screens show for `CCn1c(CNC(=O)c2ccccc2)nc2ccccc21`?
SW480 rereplic: -2%; MCF10A rereplic: -1%

What do the screens show for `Cc1ccc(Cl)cc1N1CCN(C(=O)COc2ccc(S(=O)(=O)NC(C)C)cc2)CC1`?
RORgamma inh: inconclusive; SW480 rereplic: -2%; ELG1 repair inh: 7.3µM*; MCF10A rereplic: 10%; Gal4-VP16 FLuc: inconclusive

Source: PubChem BioAssay
